The source made the active and inactive calls. Calls follow the shape of the full dose curve.
% is scaled to controls: 0 for no effect and ±100 for the full control effect.

Sequence of Thyrotropin-releasing hormone receptor (Homo sapiens) (P34981 whole entry, looked up): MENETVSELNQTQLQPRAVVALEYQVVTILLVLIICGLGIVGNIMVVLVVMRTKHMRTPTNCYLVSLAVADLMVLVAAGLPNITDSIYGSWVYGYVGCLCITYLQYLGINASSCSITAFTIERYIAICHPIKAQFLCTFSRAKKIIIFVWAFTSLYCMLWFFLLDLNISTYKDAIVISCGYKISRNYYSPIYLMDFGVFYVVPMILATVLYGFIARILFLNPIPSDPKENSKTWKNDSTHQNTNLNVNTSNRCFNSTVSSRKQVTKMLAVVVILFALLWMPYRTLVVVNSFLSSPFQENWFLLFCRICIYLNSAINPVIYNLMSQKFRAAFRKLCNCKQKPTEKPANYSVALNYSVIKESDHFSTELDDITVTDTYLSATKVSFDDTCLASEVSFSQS

This test concerns the target Thyrotropin-releasing hormone receptor (Homo sapiens) (UniProt P34981). The experiment in a line: qHTS assay to identify small molecule agonists of the thyrotropin-releasing hormone receptor (TRHR) signaling pathway (AID 1346891). The following applies: TRHR-HEK293 calcium fluorescence, agonist mode; series mostly up to 57.6 µM; activation: at the top concentration. The method, boiled down:
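HEK293 cells expressing TRHR plated 18 h at 37 C/5% CO2, calcium dye-loaded 2 h at 37 C, then compound added (agonist mode); kinetic calcium fluorescence read 3 min at 1 s intervals; 15 concentrations in triplicate.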
For `CN1C(=O)CC(C)(c2ccccc2)C1=O` (stereo unspecified), the “activation” value is -1.05% [at 26.5 µM] (inactive).

For `CC(=O)Nc1ccccc1C`, the “activation” value is 0.0267% (inactive).

`COc1ccc(CCC(=O)c2c(O)cc(O[C@@H]3O[C@H](CO)[C@@H](O)[C@H](O)[C@H]3O[C@@H]3O[C@@H](C)[C@H](O)[C@@H](O)[C@H]3O)cc2O)cc1O`: the “activation” value was -0.0146% (inactive).

As for `Cc1cc(OI)c(C(C)C)cc1-c1cc(C(C)C)c(OI)cc1C`, the “activation” value is -0.32% [at 26.5 µM] (inactive).

Consider `CC1=C(C=O)C(C)(C)CCC1`, for which the “activation” value was -0.608% (inactive).

`[O]=[Bi]`: the activation was -0.278% [at 5.23 µM] (inactive).

For `CN1Cc2cc(C(=O)N3CCC(C4CCNCC4)CC3)ccc2N[C@@H](CC(=O)O)C1=O`, the “activation” value is 0.0028% [at 26.5 µM] (inactive).

`O=C(O)c1snc(Cl)c1Cl`: the “activation” value is 0.324% (inactive).

Turning to `C=CC(=O)NCOCC(C)C`, the “activation” value was -0.137% (inactive).

On to `Cc1ccnc2ccccc12`, for which the “activation” value is -0.329% (inactive).

Regarding `NCC1CCCC(CN)C1` (stereo unspecified), the “activation” value is 0.52% (inactive).

`O=C(CCCCCCCCC#CI)Oc1ccccc1`: the “activation” value is -0.247% [at 26.5 µM] (inactive).

In the case of `CO[C@H]1O[C@H](CO)[C@@H](O)[C@H](O)[C@H]1O`, the “activation” value is -0.274% (inactive).

`O=S1OCCO1`: the “activation” value is -0.19% (inactive).

For `CC(CCc1ccc2c(c1)OCO2)NN` (stereo unspecified), the “activation” value is 0.0068% [at 26.5 µM] (inactive).

As for `CC1CC(O)CC(C)(C)C1` (stereo unspecified), the “activation” value is -0.16% (inactive).

With `CCCCCCOC(=O)C(C)C`, the “activation” value is 0.322% (inactive).

Consider `CCCC(=O)O[C@]1(C(=O)COC(=O)CC)CC[C@H]2[C@@H]3CCC4=CC(=O)CC[C@]4(C)[C@H]3[C@@H](O)C[C@@]21C`, for which the activation was -0.132% [at 11.8 µM] (inactive).

Regarding `CC1(C)C(=O)N(Br)C(=O)N1Cl`, the “activation” value is -0.143% (inactive).

As for `Cc1cc(O)c(C(C)C)cc1Cl`, the Potency result is “inactive”.

Consider `CCOC(=O)/C=C/C(=O)O`, for which the “activation” value is -0.137% (inactive).

The values are drawn from PubChem BioAssay (Tox21).
